# Most compounds without a hit are left out; they make up all but 1.2% or so of the library.
# RGS8-Gao reg: regulators of human RGS8-Galphao interaction; P09471; multiplexed bead flow cytometry, RGS8-Galphao binding; actives lie on both sides; response (percent of control binding), % at 10 µM; actives 0.34% (n = 220,000); in the data active means response below about 60% or above about 140%; inactive means in between;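 further: Galphao activated as the GDP aluminium fluoride complex binding bead-coupled RGS8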
# Target sequence (P09471 whole entry, looked up): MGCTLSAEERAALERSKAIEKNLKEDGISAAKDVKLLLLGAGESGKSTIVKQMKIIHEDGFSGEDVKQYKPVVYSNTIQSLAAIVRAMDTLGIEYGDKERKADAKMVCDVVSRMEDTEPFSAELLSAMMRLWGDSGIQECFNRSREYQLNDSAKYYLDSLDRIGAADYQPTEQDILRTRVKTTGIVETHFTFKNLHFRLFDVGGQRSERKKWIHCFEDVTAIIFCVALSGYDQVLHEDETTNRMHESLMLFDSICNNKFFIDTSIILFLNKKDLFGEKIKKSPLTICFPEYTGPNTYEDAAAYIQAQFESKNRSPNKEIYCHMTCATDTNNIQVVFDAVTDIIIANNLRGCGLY
# Avidin fluor: avidin bead compound fluorescence profile. AID 1775. Avidin beads, compound fluorescence 488/530 nm, flow cytometry; active compounds read high. fluorescence (KMESF) at 10 µM. actives 0.38% (n = 220,000); in the data active means fluorescence above about 47
# RGS4-Gao reg: modulates binding of RGS4 to human Galphao; P09471; Multiplexed bead flow cytometry; actives lie on both sides; binding response (% of control), % at 10 µM; actives 0.33% (n = 220,000); AID 1415; in the data active means binding response below about 49% or above about 150%; inactive means in between;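 further: fluorescent Galphao activated with aluminum fluoride binding bead-coupled RGS4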
# RGS16-Gao HTS: regulators of human RGS16-Galphao interaction | bead-based flow cytometry RGS16-Galphao binding, fluorescence; actives lie on both sides | binding response (% of control), % at 10 µM | actives 0.38% (n = 220,000) | AID 1441;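 further: Galphao activated by GDP with aluminum fluoride before binding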
# Target sequence (O15492 whole entry, looked up): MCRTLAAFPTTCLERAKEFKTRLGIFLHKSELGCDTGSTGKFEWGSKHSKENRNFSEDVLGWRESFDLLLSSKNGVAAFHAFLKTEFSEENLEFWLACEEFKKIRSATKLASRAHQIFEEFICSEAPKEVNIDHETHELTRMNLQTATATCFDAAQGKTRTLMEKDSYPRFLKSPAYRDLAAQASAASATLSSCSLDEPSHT
# Target sequence (P09471 whole entry, looked up): as the sequence (P09471 whole entry, looked up) above
# RGS7-Gao: human RGS7-Galphao interaction regulation; binding response (% of control), % at 10 µM; P09471; Multiplexed bead flow cytometry, RGS7-Galphao binding; actives lie on both sides; actives 0.35% (n = 220,000); in the data active means binding response below about 49% or above about 150%; inconclusive means no clear call, values can overlap the other calls; inactive means in between;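 further: fluorescent Galphao held in activated GDP-AlF4 state binding bead-coupled RGS7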
# GSH fluor: compound fluoresces at 488/530 nm on GSH beads | fluorescence (KMESF) at 10 µM | AID 1776 | actives 0.25% (n = 190,000) | GSH beads flow cytometry, compound fluorescence 488/530 nm; active compounds read high; in the data active means fluorescence above about 89;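 further: glutathione beads carrying GST-tagged Bcl family fusion proteins plus one bare bead set; values are compound well signal with DMSO vehicle wells as background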
# RGS-Gao: RGS4-Galphao interaction regulator (human); RGS4–Galpha-o binding response, % at 10 µM; shares compounds with RGS16-Gao HTS; multiplexed bead flow cytometry, RGS–Galpha-o binding; actives 99% (n = 1,600);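 further: fluorescently labeled Galpha-o bound to GDP with aluminium fluoride binding biotinylated RGS beads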
# Biotin-avidin: interferes with biotinylated probe binding to avidin beads; 1,700 tested, under 10 active; streptavidin beads, fluorescein-biotin binding, flow cytometry; AID 1783; shares compounds with RGS16-Gao HTS; inhibition, % at 10 µM;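 active means inhibition above 50%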;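 further: median green fluorescence of gated singlet beads compared with DMSO control wells; 0% = DMSO wells and 100% = complete loss of bead fluorescence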
# RGS8-Gao single: confirmation of regulators of human RGS8-Galphao interaction | shares compounds with RGS16-Gao HTS | bead-based flow cytometry RGS8-Galphao binding, fluorescence; actives lie on both sides | binding response (% of control), % at 10 µM | actives 3% (n = 1,700); in the data active means binding response below about 72% or above about 130%; inactive means in between;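 further: Galphao activated as GDP AlF4 complex before binding bead RGS8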
# RGS7-Gao single: confirmation of regulators of human RGS7-Galphao interaction; shares compounds with RGS16-Gao HTS; bead-based flow cytometry RGS7-Galphao binding; actives lie on both sides; response (percent of control binding), % at 10 µM; actives 7.8% (n = 1,700); in the data active means response below about 75% or above about 130%; inactive means in between;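 further: fluorescent Galphao activated with GDP and aluminum fluoride binding bead-coupled RGS7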
# RGS16-Gao conf: RGS16-Galphao interaction regulation, single point confirmation; shares compounds with RGS16-Gao HTS; bead-based flow cytometry, RGS16-Galphao binding; actives lie on both sides; response (% of control binding), % at 10 µM; actives 4% (n = 1,700); in the data active means response below about 74% or above about 130%; inactive means in between;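 further: Galphao activated as the GDP aluminium fluoride complex binding bead-coupled RGS16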
# RGS4-Gao single: RGS4-Galphao interaction regulation, single point confirmation; shares compounds with RGS16-Gao HTS; RGS4-Galphao binding, multiplexed bead flow cytometry; actives lie on both sides; binding response (% of control), % at 10 µM; actives 4% (n = 1,700); AID 1840; in the data active means binding response below about 74% or above about 130%; inactive means in between
# RGS19-Gao single: RGS19-Galphao interaction regulation, single point confirmation; shares compounds with RGS16-Gao HTS; bead-based flow cytometry RGS19-Galphao binding; actives lie on both sides; response (percent of control binding), % at 10 µM; actives 5% (n = 1,700); in the data active means response below about 50% or above about 160%; inactive means in between;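 further: 100% = no compound control and 0% = blank background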
# An asterisk follows results filed as active; ? = inconclusive; . = no result shown; [ ] = dose if it differs, or a comment. Unless noted, how the calls were made is not given here.
SMILES,RGS8-Gao reg,Avidin fluor,RGS4-Gao reg,RGS16-Gao HTS,RGS7-Gao,GSH fluor,Biotin-avidin,RGS8-Gao single,RGS7-Gao single,RGS16-Gao conf,RGS4-Gao single,RGS19-Gao single,others
CC1CC(OCC(O)C[N+]2(C)CCOCC2)CC(C)(C)C1 (stereo not drawn),30*,5,22*,17*,21*,14,0,108,106,109,105,109,
COc1cc(-c2cc(C(=O)NN3CCN(C)CC3)c3ccccc3n2)cc(OC)c1OC,133,14,111,282*[activator],109,5,0,101,104,102,102,103,RGS-Gao=111*
CCN1CCCC1CNCc1cccc(OC)c1OCc1ccc(F)cc1 (stereo not drawn),77,2,91,20*,95,10,1,104,100,104,104,100,RGS-Gao=91*
CCOC(=O)C1=C(Cc2ccc(OC)cc2)C(=O)c2ccccc2C1=O,74,1,73,57,74,63,.,.,.,.,.,.,
O=C(COC(=O)c1cc(S(=O)(=O)N2CCc3ccccc3C2)ccc1Cl)NCc1ccco1,96,6,94,93,96,4,.,.,.,.,.,.,
COC(=O)c1ccc(CSc2nnc(CS(=O)Cc3ccc(Br)cc3)n2-c2ccccc2)cc1 (stereo not drawn),101,12,101,103,99,21,.,.,.,.,.,.,
CN(C)C(=O)C[n+]1cccc(/C=N/O)c1,142*[activator],13,114,251*[activator],110,9,0,100,97,101,100,108,RGS-Gao=114*
O=C(OCc1nnc(-c2ccccc2)o1)c1cccnc1Cl,101,9,104,100,100,13,.,.,.,.,.,.,
Cn1nnc(NC(=O)COc2ccc(C3CCCCC3)cc2)n1,100,9,100,104,101,20,.,.,.,.,.,.,
O=C(CCn1nnc2ccccc21)N1CCN(c2ccccc2)CC1,.,.,.,.,.,43,0,102,106,102,102,102,
O=C(C[n+]1ccc(-c2nnc3n2CCC3)cc1)c1ccc(Cl)c(Cl)c1,103,6,100,105,.,7,2,96,82,92,89,67,
COc1ccc(CC(=O)N2CCCc3ccccc32)cc1OC,96,10,100,85,101,34,.,.,.,.,.,.,
Cc1ccc(OCCn2nc3ccccc3n2)c(C)c1,96,154*,121,107,192*[activator],8,0,101,105,106,106,88,RGS-Gao=121*
O=C(CN1CCN(c2ncccn2)CC1)N1CCCC1,104,12,103,107,101,14,.,.,.,.,.,.,
Cc1ccc(NC(=O)Cn2cccc2C2=NC(c3ccccc3)CO2)cc1C (stereo not drawn),105,14,101,114,96,21,.,.,.,.,.,.,
CCOc1ccc(CC(=O)NNC(=O)NC2CCCCC2)cc1,101,9,99,99,94,20,.,.,.,.,.,.,
CC(C)Oc1ccc(N2C(=O)c3ccccc3C2=O)cc1,99,37,99,97,97,18,.,.,.,.,.,.,
N#Cc1nc(COc2ccc(Br)cc2)oc1NCCN1CCOCC1,143*[activator],7,140,121,133,16,3,98,101,99,98,95,RGS-Gao=140*
Cc1ccc(OC(=O)C23CC4CC(CC(C4)C2)C3)c(C)n1,98,111*,119,101,152*[activator],10,2,105,109,104,107,90,RGS-Gao=119*
O=C(NNS(=O)(=O)c1ccc(F)cc1)c1ccc(S(=O)(=O)N2CCCCC2)cc1,101,4,103,112,101,8,.,.,.,.,.,.,
Cc1ccc(C(=O)N/N=C2\SCC(=O)N2c2cc(C)ccc2C)cc1,74,3,81,22*,83,47,-2,109,107,108,106,108,RGS-Gao=81*
Cc1cccc(-n2c(SCC(=O)N3CCCC3)nc3n[nH]c(C)c3c2=N)c1,84,6,95,54,99,56,.,.,.,.,.,.,
Nc1n[nH]c(N)c1N=Nc1ccc(Cl)cc1Cl,72,0,53,82,46*,10,-1,99,98,99,100,88,RGS-Gao=53*
CCn1c(SCC(=O)Nc2nc3ccc(C)cc3s2)nc2c(c1=O)SC(C)C2 (stereo not drawn),101,117*,112,109,158*[activator],24,.,.,.,.,.,.,RGS-Gao=112*
Cc1ccc(S(=O)(=O)NC(=O)NCc2ccccc2)cc1,101,18,103,104,100,49,.,.,.,.,.,.,
SMILES,RGS8-Gao reg,Avidin fluor,RGS4-Gao reg,RGS16-Gao HTS,RGS7-Gao,GSH fluor,Biotin-avidin,RGS8-Gao single,RGS7-Gao single,RGS16-Gao conf,RGS4-Gao single,RGS19-Gao single,others
Cc1cc[n+]2n1CC(O)C2 (stereo not drawn),.,.,.,.,.,.,2,103,97,101,103,85,
Cc1cccc(NC(=O)CCn2ccnc2C)c1,14*,0,22*,13*,16*,30,-1,102,94,102,98,96,
Cc1nn(-c2ccccc2)c(C)c1NC(=O)c1cccs1,80,9,82,-7.9*,88,10,0,101,103,100,103,101,RGS-Gao=82*
Cc1nnc(Nc2ccc3c(c2)ncn3C)c2ccccc12,146*[activator],13,115,220,114,25,1,108,107,106,104,107,RGS-Gao=115*
S=C1NCN(Cc2cccnc2)CN1c1cccc2ccccc12,44*,1,26*,26,?,.,-1,98,90,97,98,92,
COC(=O)CNC(c1ccccc1)c1cc(Br)ccc1NC(C)=O (stereo not drawn),73,6,94,102,79,18,1,102,103,98,103,106,
Cc1ccc2[nH]c3c(c2c1)CC/C(=C/c1ccccc1)C3=O,96,194*,113,129,214*[activator],13,4,94,94,93,97,97,RGS-Gao=113*
